Test results taken from the supplement of paper PMC6953052.
Structures can show the parent of a compound that is named as a salt. The full ranking holds about 1,700 compounds; the median of “fraction of GFP-LC3-positive cells (≥5 vesicles/cell)” is about 0.058, and the highest 2% start at about 0.59. This excerpt belongs to a sample that is enriched for the highest values.

test system: CbCln3 +/+ GFP-LC3 cerebellar neuronal cells; assay: fraction of GFP-LC3-positive cells (≥5 vesicles/cell); higher = more autophagosome accumulation
Method in brief: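 Compound (~50 nL in DMSO) was pin-transferred in duplicate onto wild-type or mutant CbCln3 cerebellar cells stably expressing GFP-LC3, seeded at 2 × 10^3/well in 384-well plates, for 24 h at 33 °C. After fixation in 3.2% PFA, three fields per well were imaged at 10×. The value reported is the duplicate average of the fraction of cells meeting a vesicle-count threshold, with CellProfiler counting GFP-LC3 vesicles per cell and out-of-focus images excluded. Cells met the threshold at 5 or more vesicles.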

Point of comparison: C/C1=C/C(=O)O[C@@H]2C[C@@H](CC[C@H](C)/C=C\CC1)O[C@@](O)([C@@H]1CSC(=O)N1)C2 [Latrunculin B], “fraction of GFP-LC3-positive cells” value 0.94. Against it:
- CC(C)(C)c1cc(C=C(C#N)C#N)cc(C(C)(C)C)c1O — lower, 0.357
- N#CC(C#N)=Cc1cc(O)c(O)c(O)c1 — lower, 0.0475
- CC(C)(C)c1cc(C=C(C#N)C#N)cc(C(C)(C)C)c1O [tyrphostin 9] — lower, 0.67
- N#CC(C#N)=Cc1ccc(O)c(O)c1 — lower, 0.094
- CCN(CC)C(=O)N[C@H]1C[C@@H]2c3cccc4[nH]cc(c34)C[C@H]2N(C)C1.O=C(O)/C=C\C(=O)O [S(-)-terguride hydrogen maleate] — lower, 0.0461
- CC(C)[C@]12O[C@H]1[C@@H]1O[C@]13[C@]1(O[C@H]1C[C@H]1C4=C(CC[C@@]13C)C(=O)OC4)[C@@H]2O [Triptolide] — lower, 0.268
- Cl.NCCc1c[nH]c2ccc(O)cc12 [Serotonin hydrochloride] — lower, 0.0685
- C#CCN(C)[C@H](C)Cc1ccccc1.Cl [Selegiline hydrochloride] — lower, 0.0621
- C[N+]1(C)CCCC(OC(=O)C(O)(c2ccccc2)c2ccccc2)C1.[Br-] (stereo not drawn) [Mepenzolate bromide] — lower, 0.0681
- COc1cc2c(c(OC)c1OC)-c1ccc(O)c(=O)cc1[C@@H](N)CC2 [Trimethylcolchicinic acid] — lower, 0.0619
- COC1=C[C@@H]2C3=C([C@@H]2C1=O)[C@@H](NC(C)=O)CCc1cc(OC)c(OC)c(OC)c13 [Lumicolchicine gamma] — lower, 0.0307
- COc1cc2c(c(OC)c1OC)-c1ccc(OC)c(=O)cc1[C@@H](NC(C)=O)CC2 [Colchicine] — lower, 0.778
- CC(C)(O)[C@H]1O[C@H]2CC[C@@]3(C)[C@@](O)(CC[C@H]4Cc5c([nH]c6ccccc56)[C@@]43C)C2=CC1=O — lower, 0.0216
- C/C=C(/C)C(=O)O[C@H]1C(C)=C2[C@H]([C@@H]1OC(=O)CCCCCCC)[C@@](C)(OC(C)=O)C[C@H](OC(=O)CCC)[C@@]1(O)[C@H]2OC(=O)[C@@]1(C)O — lower, 0.665
- Cl.O[C@@H]1CCCC[C@H]1N1CCC(c2ccccc2)CC1 [L(-)-vesamicol hydrochloride] — lower, 0.076
- CC(C)N(CCC(C(N)=O)(c1ccccc1)c1ccccn1)C(C)C (stereo not drawn) [Disopyramide] — lower, 0.0661
- COc1cc2c(cc1O)[C@@H]1Cc3ccc(OC)c(O)c3CN1CC2 [Scoulerine] — lower, 0.588
- O.O.O.O=C1OC2(c3cc(Br)c([O-])cc3Oc3c2cc(Br)c([O-])[c]3[Hg][OH])c2ccccc21.[Na+].[Na+] (stereo not drawn) [Merbromin] — higher, 0.957
- CCCCC/C=C\C/C=C\C/C=C\C/C=C\CCCC(=O)NCc1ccc(O)c(OC)c1 [Arvanil] — lower, 0.144
- CC[C@@]1(O)C(=O)OCc2c1cc1n(c2=O)Cc2cc3ccccc3nc2-1 [Camptothecine (S,+)] — lower, 0.321
- OC[C@H]1O[C@@H](n2cnc3cc(Cl)c(Cl)cc32)C(O)[C@H]1O (stereo partly drawn) — lower, 0.0687
- C=C1[C@@H](O)C2O[C@@]3(CCC2O[C@@H]1C(O)C[C@H](C)C1O[C@@]2(CCCCO2)CC[C@H]1C)CC[C@@H](/C=C/[C@@H](C)[C@@H]1CC(C)=C[C@@]2(O[C@H](C[C@@](C)(O)C(=O)O)CCC2O)O1)O3 (stereo partly drawn) [okadaic acid] — lower, 0.831
- CCN1C[C@]2(COC)CC[C@H](O)[C@]34C1[C@H](C[C@H]23)[C@@]1(O)C[C@H](OC)[C@H]2C[C@@H]4[C@@H]1[C@H]2OC(C)=O [Condelphine] — lower, 0.043
- O=C(O)/C=C\C(=O)O.O=C(O)/C=C\C(=O)O.c1ccc2nc(N3CCNCC3)ccc2c1 [Quipazine dimaleate salt] — lower, 0.041
- C[C@H]1CCC/C=C/C2C[C@H](O)C[C@H]2[C@H](O)/C=C/C(=O)O1 (stereo partly drawn) [brefeldin A] — lower, 0.0802
- C=C1[C@@H](C)[C@H]2[C@H](Cc3ccccc3)NC(=O)[C@]23[C@H](OC(C)=O)/C=C/[C@](C)(O)C(=O)[C@@H](C)C/C=C/[C@H]3[C@@H]1O [cytochalasin D] — lower, 0.411
- CCCC[C@@H](C)[C@@H](OC(=O)C[C@@H](CC(=O)O)C(=O)O)[C@H](C[C@@H](C)C[C@H](O)CCCC[C@@H](O)C[C@H](O)[C@H](C)N)OC(=O)C[C@H](CC(=O)O)C(=O)O [Fumonisin B1] — lower, 0.0462
- CCN1C[C@]2(C)CC[C@H](O)[C@]34C1[C@H](C[C@H]23)[C@@]1(O)C[C@H](OC)[C@H]2C[C@@H]4[C@@H]1C2O (stereo partly drawn) [Karakoline] — lower, 0.0388
- CNc1ccc2oc(C[C@@H]3OC4(CC[C@@H]3C)O[C@H](C(C)C(=O)c3ccc[nH]3)[C@H](C)C[C@H]4C)nc2c1C(=O)O (stereo partly drawn) — lower, 0.276
- C=C(C)[C@H]1O[C@H]2CC[C@@]3(C)[C@@](O)(CC[C@H]4[C@@H]5OC(C)(C)[C@H]6C[C@@H]7C(=C)Cc8c(Cl)cc9[nH]c(c5c9c8[C@@]76O)[C@@]43C)[C@]23O[C@@H]3[C@H]1O — lower, 0.667
- CN1C2CCCC1CC(=O)C2.Cl [Pseudopelletierine hydrochloride] — lower, 0.111
- CN[C@@H]1C[C@H]2O[C@@](C)([C@@H]1OC)n1c3ccccc3c3c4c(c5c6ccccc6n2c5c31)C(=O)NC4 [staurosporine] — lower, 0.542
- CCCCCCCCCCCCCCCCOC[C@H](COP(=O)([O-])OCC[N+](C)(C)C)OC(C)=O — lower, 0.0259
- CCCCCC1OC1C/C=C\CCCCCCCC(=O)O (stereo not drawn) — lower, 0.062
- CCCCCC1OC1C/C=C\CCCCCCCC(=O)O (stereo not drawn) [Leukotoxin B (12,13-EODE)] — lower, 0.0763
- Cc1c2ccncc2c(C)c2c1[nH]c1ccccc12 [Ellipticine] — higher, 0.984
- Cc1nccc2c1[nH]c1ccccc12.Cl [Harmane hydrochloride] — lower, 0.0738
- O=C1C=C2C=C[C@@H]3CC2(O1)[C@H]1CCCCN31 [Securinine] — lower, 0.0519
- CC(C)(C)NCC(O)c1cc(Cl)c(N)c(Cl)c1.Cl (stereo not drawn) [Clenbuterol hydrochloride] — lower, 0.0519
- CC[C@@H](CO)NC(=O)[C@@H]1C=C2c3cccc4[nH]cc(c34)C[C@H]2N(C)C1.O=C(O)/C=C\C(=O)O [Methylergometrine maleate] — lower, 0.0308
- CC1=CC(=O)C2=C(C)C[C@H](O)[C@@H]3[C@H](OC(=O)[C@H]3C)[C@@H]12.O [Austricine] — lower, 0.0585
- Clc1ccc(C2CC3CCC2N3)cn1 (racemic) [epibatidine (+/-)] — lower, 0.0633
- N#CC(C#N)=NNc1ccc(OC(F)(F)F)cc1 — lower, 0.918
- C[C@@H]1O[C@@H](O[C@@H]2C=C3CCC4C(CC[C@]5(C)[C@@H](c6ccc(=O)oc6)CC[C@]45O)[C@@]3(C)CC2)[C@H](O)[C@H](O)[C@H]1O (stereo partly drawn) [Proscillaridin A] — lower, 0.0563
- CN1Cc2c(ccc3c2OCO3)[C@@H]2[C@H]1c1cc3c(cc1C[C@@H]2O)OCO3.O [Chelidonine (+)] — lower, 0.593
- CN1CCc2cc3c(cc2[C@H]1[C@@H]1OC(=O)c2c1ccc1c2OCO1)OCO3 [Bicuculline (+)] — lower, 0.0481
- CN1CCC2=C[C@H](O)[C@H]3OC(=O)c4cc5c(cc4[C@H]3[C@@H]21)OCO5 [Hippeastrine hydrobromide] — lower, 0.0629
- CCCCCC[C@H]1C(=O)O[C@H](C)C(NC(=O)c2cccc(NC=O)c2O)C(=O)O[C@@H](C)[C@@H]1OC(=O)CC(C)C (stereo partly drawn) [Antimycin A] — lower, 0.0705
- CC/C=C\C[C@@H](/C=C/C=C\C/C=C\C/C=C\CCCC(=O)O)OO — lower, 0.0447
- COC1=CC(=O)OC(/C=C/c2ccccc2)C1 (racemic) [Kavain (+/-)] — lower, 0.0407
- O=c1[nH]c2ccccc2n1C1CCN(CCCC(c2ccc(F)cc2)c2ccc(F)cc2)CC1 [Pimozide] — lower, 0.0546
- COc1ccc2c(c1OC)C(=O)O[C@@H]2[C@H]1c2cc3c(cc2CCN1C)OCO3.Cl [Hydrastine hydrochloride] — lower, 0.0565
- COc1cc([C@@H]2c3cc4c(cc3[C@H](O)[C@H]3COC(=O)[C@H]23)OCO4)cc(OC)c1OC [Podophyllotoxin] — lower, 0.682
- COc1ccc2c(c1OC)CN1CCc3cc4c(cc3C1C2)OCO4 (stereo not drawn) [(d,l)-Tetrahydroberberine] — lower, 0.0361
- CCCCC/C=C\C/C=C\C/C=C\C/C=C\CCCC(=O)NCCO — lower, 0.0573
- CCCCC/C=C\C/C=C\C/C=C\C/C=C\CCCC(=O)NCCO [Anandamide (20:4, n-6)] — lower, 0.0367
- COC(=O)[C@@]1(O)C[C@@H]2O[C@@]1(C)n1c3ccccc3c3c4c(c5c6ccccc6n2c5c31)C(=O)NC4 — lower, 0.16
